Assay results from PubChem BioAssay (NCI).
This is part of a sample that, as a whole, favours compounds with a hit. Of some 83,000 tested, about 20% had one in any assay.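 Cell lines were cultured in 96-well plates, exposed to a single compound concentration, and assessed for percent growth 48 hours later.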 Unmarked numbers belong to inactive results. Activity calls are given as the source filed them. The calls were made as follows: active = growth percent below 10; inactive = the rest.

How the values were obtained:
Experiment in all cases: NCI-60 one-dose screen, 48 h (100 = growth as untreated, 0 = no growth, -100 = all killed)
HCT-15 colon = conditions: 10 µM unless noted
HT29 colon = conditions: 10 µM unless noted
SNB-75 CNS = conditions: 10 µM unless noted
U251 CNS = conditions: 10 µM unless noted
SK-MEL-5 melanoma = conditions: 10 µM unless noted
UACC-62 melanoma = conditions: 10 µM unless noted
LOX IMVI melanoma = conditions: 10 µM unless noted
SK-MEL-28 melanoma = conditions: 10 µM unless noted
SK-MEL-2 melanoma = conditions: 10 µM unless noted
EKVX NSCLC = conditions: 10 µM unless noted
SN12C renal = conditions: 10 µM unless noted
UO-31 renal = conditions: 10 µM unless noted
TK-10 renal = conditions: 10 µM unless noted
ACHN renal = conditions: 10 µM unless noted
CAKI-1 renal = conditions: 10 µM
A498 renal = conditions: 10 µM unless noted
CCRF-CEM leukemia = conditions: 10 µM unless noted
MOLT-4 leukemia = conditions: 10 µM unless noted
SNB-19 CNS = conditions: 10 µM unless noted
PC-3 prostate = conditions: 10 µM unless noted

SMILES: CCOC(=O)c1nn(-c2ccccc2)c(=O)c2c(N)c(C#N)c(-c3cccs3)cc12
- growth (HCT-15 colon): 87.6%
- growth (HT29 colon): 61.9%
- growth (SNB-75 CNS): -8.81% (active)
- growth (U251 CNS): 77.3%
- growth (SK-MEL-5 melanoma): 96.4%
- growth (UACC-62 melanoma): 85.8%
- growth (LOX IMVI melanoma): 73%
- growth (SK-MEL-28 melanoma): 99.9%
- growth (SK-MEL-2 melanoma): 98.4%
- growth (EKVX NSCLC): 83.9%
- growth (SN12C renal): 75.1%
- growth (UO-31 renal): 50.9%
- growth (TK-10 renal): 115%
- growth (ACHN renal): 54.4%
- growth (CAKI-1 renal): 62.8%
- growth (A498 renal): 102%
- growth (CCRF-CEM leukemia): 99.5%
- growth (MOLT-4 leukemia): 97%

SMILES: O=C(CCCCCCN1CC(=O)N2[C@@H](c3ccc(Cl)c(F)c3)c3[nH]c4ccccc4c3C[C@H]2C1=O)NO
- growth (HCT-15 colon): 98.6%
- growth (HT29 colon): 89.3%
- growth (SNB-19 CNS): 86.6%
- growth (U251 CNS): 85.1%
- growth (PC-3 prostate): 63.8%
- growth (SK-MEL-5 melanoma): 86%
- growth (UACC-62 melanoma): 48.7%
- growth (LOX IMVI melanoma): -79.9% (active)
- growth (SK-MEL-28 melanoma): 86.2%
- growth (SK-MEL-2 melanoma): 104%
- growth (EKVX NSCLC): 87.9%
- growth (SN12C renal): 83.8%
- growth (UO-31 renal): 75.3%
- growth (TK-10 renal): 107%
- growth (ACHN renal): 92.1%
- growth (CAKI-1 renal): 70.8%
- growth (A498 renal): 106%
- growth (CCRF-CEM leukemia): 41.2%
- growth (MOLT-4 leukemia): 45.3%

SMILES: Oc1ccc(CSc2nnc(-c3ccc(Cl)cc3)o2)c2cccnc12
- growth (HCT-15 colon): 14.4%
- growth (HT29 colon): 102%
- growth (SNB-19 CNS): 16.5%
- growth (U251 CNS): 10.5%
- growth (PC-3 prostate): 21.4%
- growth (SK-MEL-5 melanoma): 11.1%
- growth (UACC-62 melanoma): 5.12% (active)
- growth (LOX IMVI melanoma): 4.17% (active)
- growth (SK-MEL-28 melanoma): 26.6%
- growth (SK-MEL-2 melanoma): 54.9%
- growth (EKVX NSCLC): 34%
- growth (SN12C renal): 37.4%
- growth (UO-31 renal): 2.83% (active)
- growth (TK-10 renal): 39.1%
- growth (ACHN renal): 11.4%
- growth (CAKI-1 renal): 20.2%
- growth (A498 renal): 75.5%
- growth (CCRF-CEM leukemia): 13.3%
- growth (MOLT-4 leukemia): 15.3%

SMILES: O=C(NNc1nc2cc(F)cc(F)c2n2cccc12)c1ccncn1
- growth (HCT-15 colon): 25.3%
- growth (HT29 colon): 23.8%
- growth (SNB-75 CNS): 19.3%
- growth (U251 CNS): 9.14% (active)
- growth (SK-MEL-5 melanoma): -4.3% (active)
- growth (UACC-62 melanoma): 3.64% (active)
- growth (LOX IMVI melanoma): 6.37% (active)
- growth (SK-MEL-28 melanoma): 22.9%
- growth (SK-MEL-2 melanoma): 22%
- growth (EKVX NSCLC): 7.66% (active)
- growth (SN12C renal): 19.6%
- growth (UO-31 renal): 17.3%
- growth (TK-10 renal): 10%
- growth (ACHN renal): 11.6%
- growth (CAKI-1 renal): 16.5%
- growth (A498 renal): 22.2%
- growth (CCRF-CEM leukemia): 5.12% (active)
- growth (MOLT-4 leukemia): 4.2% (active)

SMILES: O=C1[C@H]2Cc3c([nH]c4ccccc34)[C@@H](c3c(Cl)cccc3Cl)N2C(=O)CN1C1CCN(Cc2ccccc2)CC1
- growth (HCT-15 colon): 25.5%
- growth (HT29 colon): 9.36% (active)
- growth (SNB-19 CNS): 89.6%
- growth (U251 CNS): 50.1%
- growth (PC-3 prostate): 77.8%
- growth (SK-MEL-5 melanoma): 84.6%
- growth (UACC-62 melanoma): 72.5%
- growth (LOX IMVI melanoma): -31.2% (active)
- growth (SK-MEL-28 melanoma): 93.1%
- growth (SK-MEL-2 melanoma): 114%
- growth (EKVX NSCLC): 96.2%
- growth (SN12C renal): 73.3%
- growth (UO-31 renal): 75.9%
- growth (TK-10 renal): 46.2%
- growth (ACHN renal): 93%
- growth (CAKI-1 renal): 67.6%
- growth (A498 renal): 102%
- growth (CCRF-CEM leukemia): 21.7%
- growth (MOLT-4 leukemia): 20%

SMILES: COc1cc(/C=N/n2cnc3oc(-c4ccccc4)cc3c2=N)cc(CN2CCOCC2)c1O
- growth (HCT-15 colon): 27.9%
- growth (HT29 colon): 60.3%
- growth (SNB-19 CNS): 101%
- growth (U251 CNS): 53.7%
- growth (PC-3 prostate): 64.6%
- growth (SK-MEL-5 melanoma): 62.3%
- growth (UACC-62 melanoma): 62.5%
- growth (LOX IMVI melanoma): 8.3% (active)
- growth (SK-MEL-28 melanoma): 78.3%
- growth (SK-MEL-2 melanoma): 104%
- growth (EKVX NSCLC): 89.9%
- growth (SN12C renal): 72.4%
- growth (UO-31 renal): 74%
- growth (TK-10 renal): 102%
- growth (ACHN renal): 28%
- growth (CAKI-1 renal): 43.7%
- growth (A498 renal): 53.8%
- growth (CCRF-CEM leukemia): 26.2%
- growth (MOLT-4 leukemia): 52.9%

SMILES: COc1ccc(-c2nnc(SCc3ccc(O)c4ncccc34)n2-c2ccccc2)cc1
- growth (HCT-15 colon): 9.65% (active)
- growth (HT29 colon): 59.2%
- growth (SNB-19 CNS): 14.4%
- growth (U251 CNS): 11.2%
- growth (PC-3 prostate): 20.7%
- growth (SK-MEL-5 melanoma): -11% (active)
- growth (UACC-62 melanoma): 2.62% (active)
- growth (LOX IMVI melanoma): -10.9% (active)
- growth (SK-MEL-28 melanoma): 20.2%
- growth (SK-MEL-2 melanoma): 33.8%
- growth (EKVX NSCLC): 23.6%
- growth (SN12C renal): 24.3%
- growth (UO-31 renal): -12.2% (active)
- growth (TK-10 renal): 38.4%
- growth (ACHN renal): 4.43% (active)
- growth (CAKI-1 renal): 11.5%
- growth (A498 renal): 35.3%
- growth (CCRF-CEM leukemia): 10.7%
- growth (MOLT-4 leukemia): 17.2%

SMILES: COc1cc2cc(Oc3ccc(NC(=O)c4cccc(C(F)(F)F)c4)cc3)c(C)nc2cc1OCCN(C)C
- growth (HCT-15 colon): -8.74% (active)
- growth (HT29 colon): 27.5%
- growth (SNB-19 CNS): 94.2%
- growth (U251 CNS): 63.4%
- growth (PC-3 prostate): 74.2%
- growth (SK-MEL-5 melanoma): -7.47% (active)
- growth (UACC-62 melanoma): 89.4%
- growth (LOX IMVI melanoma): -81.3% (active)
- growth (SK-MEL-28 melanoma): 72.2%
- growth (SK-MEL-2 melanoma): 108%
- growth (EKVX NSCLC): 83%
- growth (SN12C renal): 84.1%
- growth (UO-31 renal): 84%
- growth (TK-10 renal): 98%
- growth (ACHN renal): 86.6%
- growth (CAKI-1 renal): 75.2%
- growth (A498 renal): 100%
- growth (CCRF-CEM leukemia): 41%
- growth (MOLT-4 leukemia): 67.1%
